The list is not random: actives were taken first. Their share in the collection is about 4.4%.
Mot1-301 SUMO: yeast Mot1-301 growth rescue at high temperature, primary screen, SUMOylation pathway inhibitor project, S. cerevisiae, ATP luminescence, 38.5C | S. cerevisiae Mot1-301 growth rescue; percent above DMSO median, 100 means doubled | growth rescue, % at 18.8 µM | hit rate 1% among 320,000 | AID 2716, 2010;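 active = every valid replicate shows activation above 250% relative to neutral control wells; inactive = the rest, any valid replicate at or below 250%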;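 also: OY570 slx delta 5 strain wells were the positive control but not used for scaling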
tim10-1 inh: growth inhibitors of tim10-1 mutant yeast, primary screen, luminescence, uHTS. S. cerevisiae tim10-1 ts strain growth, BacTiter-Glo, 24 h. inhibition, % at 20 µM. hit rate 2.2% among 330,000. AID 463190, 2010;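 active = inhibition of at least 40%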;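 also: mutant grown at 25 °C; 0% = DMSO wells with yeast and 100% = wells holding no yeast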
TIM10 inh: growth inhibitors of isogenic TIM10 control yeast, primary screen, counter-screen for tim10-1 yeast inhibitor project, luminescence, uHTS | S. cerevisiae TIM10 strain growth, BacTiter-Glo luminescence, 24 h | inhibition, % at 10 µM | hit rate 1.4% among 330,000;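 active = inhibition of 40% or more at the single tested concentration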;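 also: wild-type TIM10 isogenic control strain grown at permissive 25 °C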
tim23-1 inh: growth inhibitors of tim23-1 mutant yeast, primary screen, luminescence, uHTS; inhibition, % at 20 µM; S. cerevisiae tim23-1 growth, BacTiter-Glo luminescence, 24 h; hit rate 1.3% among 330,000; AID 463212, 2010;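 active = growth inhibition of the mutant yeast at or above 50%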;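 also: temperature-sensitive mutant grown at 25 °C; plate controls were DMSO-treated mutant yeast for no effect and medium wells lacking yeast for full effect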
PfHsp90 yeast 2: growth inhibition of PfHsp90-expressing yeast, primary screen, antimalarial PfHsp90 inhibitor project, S. cerevisiae, BacTiter-Glo luminescence, single point, set 2 | BacTiter-Glo ATP, 48 h; yeast lacking PDR1 and PDR3 efflux regulators | inhibition, % at 9.4 µM | hit rate 0.32% among 310,000;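 active = every replicate shows inhibition above about 80%, whatever the replicate mean, limit read from the data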;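 also: 0% = DMSO neutral controls and 100% = 20 µM radicicol positive controls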
tim10-1 conf: growth inhibitors of tim10-1 mutant yeast, confirmation, single concentration, luminescence, S. cerevisiae | S. cerevisiae tim10-1 ts strain growth, BacTiter-Glo, 24 h | AID 463213, 2010 | shares compounds with tim10-1 inh | hit rate 56% among 7,400 | inhibition, % at 20 µM;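 active = inhibition of yeast growth at or above a set limit in either of two repeat tests at 20 µM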;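 also: tim10-1 mutant grown at permissive 25 °C to find synthetic lethal compounds; 0% = DMSO yeast wells and 100% = medium wells without yeast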
tim10 confirm: growth inhibitors of wild-type TIM10 yeast, confirmation, counter-screen for tim10-1 synthetic lethality project, single concentration, luminescence, S. cerevisiae; hit rate 63% among 4,600; shares compounds with TIM10 inh; AID 463215, 2010; S. cerevisiae tim10 strain growth, BacTiter-Glo luminescence, 24 h; inhibition, % at 10 µM;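 active = inhibition of yeast growth at or above a set limit in either of two replicates at 10 µM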;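 also: this counterscreen used the strain with wild-type TIM10; 0% = yeast with DMSO and 100% = medium wells lacking yeast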
tim23-1 confirm: tim23-1 mutant yeast growth inhibitors, confirmation, luminescence, single concentration; shares compounds with tim23-1 inh; S. cerevisiae tim23-1 growth, BacTiter-Glo luminescence, 24 h; inhibition, % at 20 µM; hit rate 83% among 4,400;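 active = inhibition above about 39% in either of two replicate wells at 20 µM, limit read from the data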;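 also: temperature-sensitive tim23-1 mutant grown at 25 °C; 0% = DMSO wells with yeast and 100% = medium wells without yeast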
Numbers without * were called inactive; . = no result given.

SMILES	Mot1-301 SUMO	tim10-1 inh	TIM10 inh	tim23-1 inh	PfHsp90 yeast 2	tim10-1 conf	tim10 confirm	tim23-1 confirm
Clc1ccc2c(N/N=C/c3ccc(Br)cc3)ccnc2c1	264.4	.	.	.	11.8	.	.	.
Oc1ccccc1C1Nc2cccc3cccc(c23)N1	-0.3	51.8*	46.4*	77.0*	-43.5	52.2*	43.8*	73.5*
Nc1nc2sc3c(c2c(=O)s1)CCCC3	40.7	54.0*	44.0*	73.2*	-93.0	25.2	33.0*	51.6*
Cc1cc(OCC(=O)O/N=C(\N)c2ccccc2)cc(C)c1Cl	-1.5	63.7*	36.1	72.8*	24.6	49.4*	.	80.1*
Cc1ccc(C(=O)N/N=C/c2ccc([N+](=O)[O-])s2)cc1	50.2	20.7	25.4	28.3	-8.0	.	.	.
O=C(Nc1nc2ccccc2[nH]1)C1CCCO1 (centres undefined)	-4.2	-7.0	1.3	2.2	0.8	.	.	.
CCC(C)NCCCCOc1ccc(Br)cc1 (centres undefined)	33.4	-12.3	12.3	10.4	8.8	.	.	.
Cc1ccc(C)c(N2CCN(C(=O)c3ccc(N4CCOCC4)c([N+](=O)[O-])c3)CC2)c1	35.6	-4.0	0.6	26.9	-57.7	.	.	.
CCCC(=O)NC(=S)Nc1cccc(C(C)=O)c1	-0.8	26.3	11.0	14.9	6.8	.	.	.
Cc1cccnc1Nc1nc(-c2ccc(O)cc2)cs1	28.5	57.1*	31.3	75.4*	5.7	17.4	.	57.1*
Nc1ccc(Cl)c(-c2nc3ncccc3o2)c1	11.1	-0.6	8.0	-0.8	-9.4	.	.	.
Cc1c(N2C(=O)/C(=C\C3CC=CCC3)SC2=S)c(=O)n(-c2ccccc2)n1C (centres undefined)	109.6	45.5*	42.1*	47.8	.	39.4*	33.3*	.
Cc1ccc(C)c(C(=O)O/N=C(\N)c2ccc(Br)cc2)c1	-13.3	56.8*	86.8*	86.0*	-3.9	33.3*	87.3*	60.6*
CN1CCN(NC(=O)Nc2cc(Cl)cc(Cl)c2)CC1	9.5	18.5	8.5	20.3	2.5	.	.	.
Cc1ccc(/C(N)=N/OC(=O)c2cc(-c3ccccc3)nc3ccccc23)cc1	.	69.6*	86.5*	83.9*	-17.5	64.5*	85.8*	80.0*
O=C(Nc1ccccc1N1CCOCC1)c1ccc([N+](=O)[O-])o1	38.5	79.6*	90.1*	70.0*	109.0*	80.1*	93.6*	70.8*
C=C1[C@H](C)CN[C@H]1CCO	.	.	.	.	-0.2	.	.	.
N#C/C(=C\c1ccccc1C(F)(F)F)C(=O)Nc1ccccc1	-0.9	57.1*	73.0*	51.7*	1.3	58.0*	61.3*	62.8*
O=c1oc(-c2ccccc2)nc2c1cnn2-c1ccccc1	2.6	28.4	38.9	39.3	4.6	.	.	.
CCOC(=O)CN1C(=O)/C(=C/c2ccc(Cl)cc2)Oc2ccccc21	-1.9	10.5	-2.1	-3.1	-8.2	.	.	.
CCN(CC)CCN(C(=O)c1ccc2c(c1)OCCO2)c1nc2cc3c(cc2s1)OCO3	-3.5	23.8	14.8	11.0	-5.4	.	.	.
O/N=C/c1cn(-c2ccccc2)nc1-c1ccc2c(c1)OCCO2	206.3	16.1	40.0	-34.3	-16.3	.	-3.0	.
CC(N=C1NS(=O)(=O)c2ccccc21)C(=O)NCc1ccc(F)cc1 (centres undefined)	-0.9	-13.4	-10.2	-5.2	.	.	.	.
CCCCCCCCCCn1c2c(c(=N)c3c1CCC3)CCC2	-41.3	65.3*	38.5	83.1*	6.6	30.5	.	76.3*
O=C(Nc1ccc(Cl)cc1)N(Cc1cccs1)Cc1cccs1	1.9	47.2*	57.2*	46.8	2.2	41.0*	-16.8	.
SMILES	Mot1-301 SUMO	tim10-1 inh	TIM10 inh	tim23-1 inh	PfHsp90 yeast 2	tim10-1 conf	tim10 confirm	tim23-1 confirm
O=C(O)c1ccccc1C(=O)NCc1ccc(F)cc1	50.4	5.6	-1.6	-4.8	-18.7	.	.	.
Cc1cccn2cc(CSc3nnc(Nc4ccc(C(C)C)cc4)s3)nc12	-6.5	44.9*	16.9	16.4	1.8	28.1	.	.
CN(Cc1ccccc1)c1nc(CN2CCOCC2)nc2scc(-c3ccccc3)c12	-7.2	47.4*	54.6*	64.8*	2.4	41.5*	39.6*	60.8*
COC(=O)c1cc(-c2ccc(NC(C)=O)cc2)nc2ccccc12	-16.8	50.2*	36.1	53.2*	-8.2	38.5*	.	57.4*
Oc1ccccc1N=Cc1c(O)ccc2oc3c(c12)CCCC3	143.4	46.8*	38.2	52.1*	-55.5	55.2*	.	72.8*
CON(C)C(=O)/C=C/c1ccc([B-](F)(F)F)cc1	.	.	.	.	15.7	.	.	.
Cc1cc(N2C(=O)C=CC2=O)c([N+](=O)[O-])cc1C	-54.6	95.3*	82.8*	3.6	117.0*	93.4*	95.1*	.
Cc1cccc(/C=N/NC(=O)c2ccc3c(c2)OCCO3)c1O	-6.0	49.7*	65.2*	62.6*	19.0	45.8*	68.3*	75.9*
Clc1ccc(-c2ccnc3nc(N4CCOCC4)nn23)c(Cl)c1	.	.	.	.	12.2	.	.	.
O=S(=O)(c1ccc2[nH]ccc2c1)N1CCCCCC1	181.7	43.9*	17.6	38.8	-32.8	6.1	.	.
Cc1cc(Br)ccc1NC(=O)CSc1nnc(CN2CCOCC2)n1C	13.2	-10.5	2.8	-1.4	-2.6	.	.	.
COCCN(C(=O)CCl)C(C(=O)NC1CCCCC1)c1ccccc1C (centres undefined)	258.8	55.1*	46.9*	50.4*	-1.4	44.1*	5.0	53.2*
CN(C)C(CNC(=O)c1coc2ccccc2c1=O)c1ccccc1 (centres undefined)	-14.9	7.9	-19.1	12.6	-10.9	.	.	.
COc1ccc(C(=S)NCS(=O)(=O)c2ccc(C)cc2)cc1	-11.9	40.4*	15.5	32.1	1.5	19.3	.	.
N/C(=N\OC(=O)/C=C/c1ccccc1)c1ccccc1	24.3	42.8*	45.0*	76.6*	-18.0	52.7*	63.0*	73.0*
